Growth data for 9 compounds are collected here from PubChem BioAssay (NCI).

Compounds without any hit were thinned out: in the full panel of roughly 83,000, 20% have a hit.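 Percent growth is the endpoint: 0 to 100 indicates growth inhibition (40 means 60% inhibition), 0 means no net growth, and negative values indicate cell death.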 Unmarked numbers belong to inactive results. The source made the active and inactive calls. Rule for the calls: active = growth percent below 10; inactive = the rest.

Experiment in all cases: NCI-60 one-dose screen, 48 h (100 = growth as untreated, 0 = no growth, -100 = all killed)
Conditions in all cases: 10 µM unless noted

In assay [1] the test system is NCI-H23 lung.
In assay [2] the test system is NCI-H226 lung.
The test system of assay [3] is NCI-H322M lung.
Assay [4] concerns HOP-62 NSCLC.
In assay [5] the test system is NCI-H460 lung.
Assay [6] deals with NCI-H522 lung.
Assay [7] has as its system A549/ATCC NSCLC.
Assay [8] deals with 786-0 renal.
For assay [9], the system named is COLO 205 colon.
The subject of assay [10] is DU-145 prostate.
The test system of assay [11] is K-562 leukemia.
For assay [12], the system named is MALME-3M melanoma.
For assay [13], the system named is MDA-MB-231 breast.
Assay [14] has as its system RXF 393 renal.
Assay [15] concerns SF-268 CNS.
Assay [16] relates to SF-295 CNS.
Assay [17] has as its system SF-539 CNS.
In assay [18] the test system is UACC-257 melanoma.
The test system of assay [19] is M14 melanoma.

With `CN(C)c1nc(-c2cccs2)n2nc(-c3ccco3)cc2n1`, the growth is 87.2% in assay [1]; 90.2% in [2]; 106% in [3]; 106% in assay [4]; 98.4% in assay [5]; 96.2% in assay [6]. In addition, the growth in assay [7] is 101%; in assay [8], 96.1%; in [9], 126%; in assay [10], 116%; in assay [11], 106%; in assay [12], 121%. Moreover, the growth was 82.6% in [13]; 83.7% in [14]; 104% in [15]; 106% in [16]; 93.6% in assay [17]; 113% in assay [18]. For the same compound, in assay [19], the growth was 98%.

As to `O=C(Nc1ccc(Br)cc1)c1ccc(Cl)c(Cl)c1`, the growth in assay [1] was 26.2%; in assay [2], 61.8%; in [3] it was 42.3%; in [4], 98.3%; in assay [5], 14%; in assay [6] it was 60.2%. For the same compound, the growth is 63.4% in [7]; 73.1% in assay [8]; 83.9% in [9]; 34.7% in assay [10]; 12.9% in assay [11]; 48.5% in [12]. Moreover, the growth in assay [13] was 56%; in assay [14], 112%; in assay [15], 73.6%; in assay [16], 6.6% (active); in assay [17], 67.5%; in [18] it was 102%. In assay [19], the growth was 64.5%.

Take `CN(C)N1C(=O)c2c(Cl)c(Cl)c(Cl)c(Cl)c2C1=O`: the growth was 96.9% in assay [1]; 103% in [2]; 112% in assay [3]; 108% in assay [4]; 110% in assay [5]; 94.2% in [6]. Also, the growth was 104% in assay [7]; 103% in assay [8]; 111% in assay [9]; 120% in assay [10]; 98.4% in assay [11]; 123% in assay [12]. Besides, the growth in [13] is 115%; in assay [14], 112%; in [15], 106%; in assay [16], 123%; in assay [17], 118%; in [18], 104%. For the same compound, the growth in assay [19] is 101%.

Turning to `COc1cc(C2CC(c3ccccc3)=NN2C=O)ccc1Oc1nc2c(c(=O)n(C)c(=O)n2C)n1C` (stereo unspecified), the growth is 79% in assay [1]; 79% in assay [2]; 55.4% in assay [3]; 102% in assay [4]; 91.3% in [5]; 91.7% in assay [6]. Besides, the growth in assay [7] is 61.5%; in assay [8], 98.1%; in assay [9], 105%; in [10], 59%; in assay [11] it was 74.3%; in assay [12], 77.9%. Also, the growth in [13] is 71.9%; in [14], 90.9%; in [15] it was 56.3%; in assay [16], 62.2%; in assay [17], 117%; in [18] it was -27.3% (active). Besides, the growth in [19] was 69.9%.

As to `CN1CCC2(CC1)N=C(SCC(=O)Nc1cnc3ccccc3c1)C(c1ccc(Br)cc1)=N2`, the growth in assay [1] was 63.5%; in assay [2], 57.6%; in assay [3] it was 50.8%; in [4], 38.9%; in assay [5], 3.34% (active); in assay [6] it was -17.5% (active). Moreover, the growth is 24.2% in assay [7]; -81.7% (active) in [8]; -76.2% (active) in [9]; 21.8% in [10]; -61.5% (active) in assay [11]; -75.5% (active) in assay [12]. Further, the growth in assay [13] was -40.5% (active); in assay [14], 24.3%; in [15], 35.9%; in assay [16], 28%; in assay [17], 51.6%; in assay [18], -61.2% (active). The growth in [19] is -83.8% (active).

For the compound `CN1C(=O)C(C(=O)/C=C/c2ccccc2C(=O)O)C(=O)N(C)C1=O`, the growth is 95.1% in assay [1]; 99.5% in assay [2]; 99.1% in assay [3]; 91.3% in assay [4]; 104% in [5]; 90.5% in assay [6]. Further, the growth in assay [7] was 97.4%; in assay [8] it was 94.7%; in [9], 114%; in [10], 111%; in [11], 90.1%; in assay [12], 103%. Besides, the growth was 109% in assay [13]; 118% in assay [14]; 100% in [15]; 98.4% in [16]; 104% in [17]; 93.3% in [18]. Besides, the growth in assay [19] was 99%.

Take `COc1cnc2c(c1)C(=O)c1c-2n(CCCN2CCN(C)CC2)c(=O)c2cc(Cl)ccc12`: the growth was 47.9% in assay [1]; 30.4% in [2]; 49.3% in assay [3]; 20.5% in [4]; 6.14% (active) in assay [5]; 11.7% in [6]. For the same compound, the growth in assay [7] was 37.7%; in [8], 21.3%; in [9], 31.3%; in [10], 33.1%; in assay [11] it was -76.1% (active); in [12], 75.4%. Further, the growth in assay [13] is 48.6%; in assay [14], 46.9%; in assay [15] it was 35.7%; in assay [16], 35.5%; in assay [17], 14.7%; in assay [18], 14.1%. For the same compound, the growth in [19] was -54.4% (active).

With `Brc1ccsc1Br`, the growth in assay [1] was 107%; in assay [2] it was 104%; in assay [3], 125%; in [4], 93.4%; in assay [5], 111%; in assay [6], 95.9%. Besides, the growth is 105% in assay [7]; 108% in assay [8]; 103% in [9]; 126% in assay [10]; 108% in assay [11]; 114% in assay [12]. Besides, the growth in assay [13] is 116%; in assay [14] it was 117%; in assay [15], 113%; in assay [16], 126%; in assay [17] it was 106%; in [18], 111%. Moreover, the growth in assay [19] was 106%.

With `CN1C(=O)NC(Cc2c[nH]c3c(Cl)cccc23)C1=O` (stereo unspecified), the growth in [1] was 102%; in [2], 93.8%; in assay [3], 120%; in [4], 107%; in assay [5] it was 112%; in assay [6] it was 96.4%. Besides, the growth in assay [7] is 102%; in assay [8], 109%; in assay [9], 105%; in assay [10], 123%; in assay [11], 101%; in [12] it was 141%. Further, the growth in assay [13] is 117%; in [14], 92.1%; in assay [15], 110%; in assay [16], 109%; in assay [17], 98.4%; in assay [18] it was 116%. For the same compound, the growth in assay [19] was 108%.
